Rows were chosen to be rich in hits. Some 0.61% of all compounds tested hit in one or more screens of this group.
Sa RN4220 lethal – kills Staphylococcus aureus RN4220; S. aureus RN4220 growth, OD600, 16 h; inhibition, % (concentration not given with the values); 330,000 tested, 0.33% active; AID 1259311; in the data active means inhibition above about 85%;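 further: plate controls were untreated cells for no effect and reference antibiotic for full effect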
Mtb hypoxia rep – reduces hypoxia-regulated biosensor signal in M. tuberculosis | 300,000 tested, 0.1% active | fluorescence inhibition, % (no concentration beside the values) | M. tuberculosis hypoxia-regulated fluorescent reporter, fluorescence; in the data active means fluorescence inhibition mostly above about 23%, no sharp cut-off; inactive means mostly below about 17%
ugtP null kill – growth inhibition of S. aureus ugtP deletion strain | growth inhibition, % (no concentration beside the values) | 330,000 tested, 0.54% active | AID 1259309 | S. aureus RN4220 ugtP deletion, OD600 growth, 16 h; in the data active means growth inhibition above about 68%;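 further: plate controls were untreated wells for no effect and antibiotic for full effect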
Mtb bLac sens – beta-lactam sensitization of Mtb H37Rv; M. tuberculosis H37Rv growth with meropenem, percent inhibition; inhibition, % at 25 µM; 330,000 tested, 0.27% active; call rule not given here;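 further: growth measured after seven days incubation then overnight dye step; 0% = bacteria only wells and 100% = bacteria with antibiotic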
* = called active by the depositor.

How did Cc1ccccc1NS(=O)(=O)c1ccc2c(c1)NC(=O)CCS2 do in these assays?
Sa RN4220 lethal: 88.7*; Mtb hypoxia rep: 20.1; ugtP null kill: 77.4; Mtb bLac sens: -0.3

How did CC=C(C)C(=O)OC1c2c(ccc3ccc(=O)oc23)OC1C(C)(C)OC(=O)C(C)=CC (configuration not stated) do in these assays?
Sa RN4220 lethal: -4.2; Mtb hypoxia rep: 17.9; ugtP null kill: 96.7*

Results for COc1ccc(/C=C/C(=O)c2ccc([N+](=O)[O-])o2)cc1 ?
Mtb bLac sens: 100.2

What do the screens show for `CCOc1ccc2ccccc2c1C=NNC(=O)c1ccc(C)nc1`?
Sa RN4220 lethal: 5.9; Mtb hypoxia rep: 16.2; ugtP null kill: 13.8

How did C/C=C/C(=O)Nc1cccc(C2=NOC3(C2)C[C@@H](C(N)=O)N(C(=O)c2cc([N+](=O)[O-])cc([N+](=O)[O-])c2)C3)c1 (some centres not stated) do in these assays?
Mtb bLac sens: 97.4

What do the screens show for `CC=CC(=O)Nc1cccc(C2=NOC3(C2)CC(C(N)=O)N(C(=O)c2cc([N+](=O)[O-])cc([N+](=O)[O-])c2)C3)c1` (configuration not stated)?
Sa RN4220 lethal: 1.4; Mtb hypoxia rep: 40.1*; ugtP null kill: 1.0

What do the screens show for `COc1ccc(CCNC(=O)/C=C/c2ccc(S(=O)(=O)N3CCOCC3)cc2)cc1`?
Sa RN4220 lethal: 5.1; Mtb hypoxia rep: 4.1; ugtP null kill: -3.7; Mtb bLac sens: 3.2

What do the screens show for `O=C(CCl)N1c2ccccc2Oc2ccc3ccccc3c21`?
Sa RN4220 lethal: 89.8*; Mtb hypoxia rep: 25.5; ugtP null kill: 98.6*

How did O=c1c2c(-c3ccc([N+](=O)[O-])cc3)csc2nc2n1CCC2 do in these assays?
Sa RN4220 lethal: 5.3; Mtb hypoxia rep: 36.3*; ugtP null kill: -4.3; Mtb bLac sens: 98.2

Results for CN1CCCC1=CC=C1C(=O)N(C)C(=S)N1C ?
Sa RN4220 lethal: 2.4; Mtb hypoxia rep: 5.1; ugtP null kill: -2.3

What do the screens show for `COC1C(OC(=O)c2ccc(C)[nH]2)C(O)C(Oc2ccc3c(O)c(NC(=O)c4ccc(O)c(CC=C(C)C)c4)c(=O)oc3c2Cl)OC1(C)C` (configuration not stated)?
Sa RN4220 lethal: 94.1*; ugtP null kill: 100.3*; Mtb bLac sens: -4.6

How did O=C1C=C(c2ccc3ccccc3c2)CC(c2ccc(F)cc2)C1 (configuration not stated) do in these assays?
Sa RN4220 lethal: 1.0; Mtb hypoxia rep: 5.0; ugtP null kill: 12.4

Results for Cc1ccc(C)c(N2CCN(C(=O)c3ccc(CS(=O)Cc4cccc(Cl)c4)o3)CC2)c1 (configuration not stated) ?
Sa RN4220 lethal: 0.8; Mtb hypoxia rep: 0.9; ugtP null kill: 98.4*; Mtb bLac sens: 6.1

How did Cc1ccc2c(c1)S/C(=C\c1cccc[n+]1C)N2CCO do in these assays?
Sa RN4220 lethal: 0.6; Mtb hypoxia rep: 10.4; ugtP null kill: -0.1; Mtb bLac sens: -3.4

What do the screens show for `Cc1cc(O)c(C(C)C)cc1N=Cc1ccccc1[N+](=O)[O-]`?
Sa RN4220 lethal: 1.9; Mtb hypoxia rep: 20.1; ugtP null kill: -8.7

What do the screens show for `COc1ccc(C(=O)c2ccc(Br)cc2)c2ccccc12`?
Sa RN4220 lethal: -7.0; Mtb hypoxia rep: 15.7; ugtP null kill: 11.1; Mtb bLac sens: -6.6

How did COc1ccc(C2CC(=O)C=C(c3cccc4c3Oc3ccccc3S4)C2)cc1OC (configuration not stated) do in these assays?
Sa RN4220 lethal: 8.2; Mtb hypoxia rep: 6.5; ugtP null kill: 1.7

How did CCn1cc(C(=O)O)c(=O)c2cc(F)c(N3CCN(C(=S)NC(=O)c4cc(OC)cc(OC)c4)CC3)cc21 do in these assays?
Sa RN4220 lethal: 99.7*; Mtb hypoxia rep: 4.7; ugtP null kill: 99.0*; Mtb bLac sens: 46.3

How did O=C(c1ccc(CS(=O)Cc2ccc(Cl)cc2)o1)N1CCN(c2cccc(Cl)c2)CC1 (configuration not stated) do in these assays?
Sa RN4220 lethal: -7.7; Mtb hypoxia rep: 0.2; ugtP null kill: 92.7*; Mtb bLac sens: 58.7

How did CC(=NNC(N)=O)c1c(F)cccc1F do in these assays?
Sa RN4220 lethal: 1.9; Mtb hypoxia rep: 11.2; ugtP null kill: 6.5

Results for Cc1ccc(S(=O)(=O)N(CC(=O)NN=Cc2cccs2)c2cccc3cccnc23)cc1 ?
Sa RN4220 lethal: 2.8; Mtb hypoxia rep: 6.8; ugtP null kill: 4.4

How did CC[C@@H](C)[C@@H]1CN([C@@H](CN2CCC[C@H]2CN2C(N)=NC[C@@H]2Cc2ccccc2)C(C)C)C(=N)N1CCCC1CCCC1 do in these assays?
Mtb bLac sens: 100.1

What do the screens show for `CCCN1CCC2c3cc(O)ccc3CCC21` (configuration not stated)?
Sa RN4220 lethal: 6.8; Mtb hypoxia rep: 5.4; ugtP null kill: 3.4

How did CCOc1ccc(-c2c(C(=O)NN=Cc3ccccc3)nnn2-c2nonc2N)cc1 do in these assays?
Sa RN4220 lethal: 2.2; Mtb hypoxia rep: 7.7; ugtP null kill: 2.4

How did CCOc1ccc(CCNC(=O)c2ccc(CS(=O)Cc3ccccc3Cl)o2)cc1 (configuration not stated) do in these assays?
Sa RN4220 lethal: -3.2; Mtb hypoxia rep: 9.7; ugtP null kill: 14.2; Mtb bLac sens: 6.5

What do the screens show for `COc1cccc(C=NNC(=O)c2cc(C34CC5CC(CC(C5)C3)C4)[nH]n2)c1`?
Sa RN4220 lethal: -6.0; ugtP null kill: -37.4

Results for Cc1ccc(NS(=O)(=O)c2ccc3c(c2)NC(=O)CCS3)c(Br)c1 ?
Sa RN4220 lethal: 98.2*; Mtb hypoxia rep: 11.1; ugtP null kill: 96.0*; Mtb bLac sens: -0.7

What do the screens show for `CN(C)CCOc1nc(-c2ccccc2)nc2c1oc1ccccc12`?
Sa RN4220 lethal: 1.8; Mtb hypoxia rep: 40.5*; ugtP null kill: 0.4; Mtb bLac sens: 99.7

Results for COC(=O)C1=C(C)N(c2ccc(C)c(C)c2)/C(=C/c2ccc(O)cc2)C1=O ?
Sa RN4220 lethal: 92.8*; Mtb hypoxia rep: 1.8; ugtP null kill: 91.3*; Mtb bLac sens: 13.8

What do the screens show for `CC(C)(C)c1csc(NN=Cc2ccc(O)cc2)n1`?
Sa RN4220 lethal: 15.7; Mtb hypoxia rep: 33.8*; ugtP null kill: 24.7

What do the screens show for `COc1ccc(-c2nn(-c3ccccc3)cc2C=NO)cc1OC`?
Sa RN4220 lethal: 10.7; Mtb hypoxia rep: 11.7; ugtP null kill: -1.0

Results for CCCCC1NC(=S)N(C2CCCCC2)C1=O (configuration not stated) ?
Sa RN4220 lethal: 5.0; Mtb hypoxia rep: 2.3; ugtP null kill: 89.0*; Mtb bLac sens: 5.9

How did CC(=O)N1c2ccccc2Oc2cc3ccccc3cc21 do in these assays?
Sa RN4220 lethal: 5.9; Mtb hypoxia rep: -3.3; ugtP null kill: -11.8; Mtb bLac sens: -0.8

How did c1csc(-c2nc3c4ccccc4c4ccccc4c3[nH]2)c1 do in these assays?
Sa RN4220 lethal: 81.2; Mtb hypoxia rep: 2.8; ugtP null kill: 89.7*; Mtb bLac sens: 4.2

Results for CC1(c2ccccc2)CC(C)(C)N2C(=O)C(=O)c3cccc1c32 (configuration not stated) ?
Mtb bLac sens: -9.2

How did Cc1ccc(NS(=O)(=O)c2ccc(NN=Cc3ccncc3)c([N+](=O)[O-])c2)c(C)c1 do in these assays?
Sa RN4220 lethal: 6.0; Mtb hypoxia rep: 5.0; ugtP null kill: -6.3

Results for O=C(c1ccccc1)c1cc([N+](=O)[O-])ccc1N1CCOCC1 ?
Sa RN4220 lethal: -6.5; Mtb hypoxia rep: 7.1; ugtP null kill: 5.0; Mtb bLac sens: -0.8

Results for O=C1NC(=S)SC1=Cc1ccc(F)cc1 ?
Sa RN4220 lethal: 90.1*; Mtb hypoxia rep: 2.1; ugtP null kill: 92.2*

Results for Cc1[nH]n2c(=O)cc(-c3ccc([N+](=O)[O-])cc3)nc2c1-c1ccccc1 ?
Sa RN4220 lethal: 86.4*; ugtP null kill: 75.5; Mtb bLac sens: 98.2

Bioassay records deposited in PubChem BioAssay by several laboratories.
